Laboratory results reported in PubChem BioAssay (NCATS).
Results filed as inconclusive are left out. The source made the active and inactive calls. The call rests on the fitted dose curve; in most records, active means well fitted curve in the direction sought with a large enough effect; inconclusive means small, poorly fitted or top-dose-only effect, or another doubt; inactive means no such curve, though single readings can be large; an effect the other way counts as inactive or inconclusive.

Key:
[1] = qHTS of pediatric cancer cell lines to identify multiple opportunities for drug repurposing: Primary screen for NB-EBc1 cells (AID 1347095)
Outline: (§1)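 Cells seeded at 500-1,000 cells/well in growth media, rested 5 hours at 37 degrees C, 5% CO2, then dosed; MIPE compounds at 11-point (from 0.78 nM) and NPC at 8-point (from 0.59 nM) final concentrations. Viability by CellTiter-Glo luminescence after 48 hours.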

[2] = qHTS of pediatric cancer cell lines to identify multiple opportunities for drug repurposing: Primary screen for U-2 OS cells (AID 1347096); further: nearly all actives have a fitted effect of over 50% in size
Outline: (§2)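 Viability after 48 h compound treatment at 37C, 500-1,000 cells/well, read as ATP luminescence with CellTiter-Glo. Primary screens used 11-point (MIPE, 0.78 nM-46 µM) or 8-point (NPC, 0.59 nM-46 µM) final concentrations; follow-up screens used 11-point dilutions.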

[3] = qHTS of pediatric cancer cell lines to identify multiple opportunities for drug repurposing: Primary screen for NB1643 cells (AID 1347099); further: nearly all actives have a fitted effect of over 50% in size
Outline: as §1

[4] = qHTS of pediatric cancer cell lines to identify multiple opportunities for drug repurposing: Primary screen for LAN-5 cells (AID 1347100)
Outline: as §2

[5] = qHTS of pediatric cancer cell lines to identify multiple opportunities for drug repurposing: Primary screen for BT-12 cells (AID 1347101); further: nearly all actives have a fitted effect of over 25% in size
Outline: (§3)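 Cells (500-1,000/well) rested 5 h, then received compounds for 48 h; metabolically active cells were measured by CellTiter-Glo luminescence. Final concentrations spanned up to 46 µM (MIPE, 11-point) or 0.59 nM-46 µM (NPC, 8-point) in primary screens, 11-point in follow-ups.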

[6] = qHTS of pediatric cancer cell lines to identify multiple opportunities for drug repurposing: Primary screen for Rh18 cells (AID 1347102); further: nearly all actives have a fitted effect of over 65% in size
Outline: as §2

[7] = qHTS of pediatric cancer cell lines to identify multiple opportunities for drug repurposing: Primary screen for RD cells (AID 1347104); further: nearly all actives have a fitted effect of over 55% in size
Outline: as §1

[8] = qHTS of pediatric cancer cell lines to identify multiple opportunities for drug repurposing: Primary screen for SK-N-SH cells (AID 1347098);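 further: DMSO served as neutral control and bortezomib at 2.3 µM as positive control; nearly all actives have a fitted effect of over 65% in size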
Outline: as §3

[9] = qHTS of pediatric cancer cell lines to identify multiple opportunities for drug repurposing: Primary screen for OHS-50 cells (AID 1347103); further: nearly all actives have a fitted effect of over 40% in size
Outline: as §3

[10] = qHTS of pediatric cancer cell lines to identify multiple opportunities for drug repurposing: Primary screen for Saos-2 cells (AID 1347097); further: nearly all actives have a fitted effect of over 40% in size
Outline: as §1

Measured: Potency

Nc1ccc(C(=O)Oc2ccccc2)c(O)c1
not listed: [8] | [9] | [10]
inactive: all other assays above

O=C(CN1CCNCC1)NC1CCCCC1
inactive: [1] | [2] | [8] | [3] | [6] | [9]

Cn1c(=O)c2c(ncn2CCO)n(C)c1=O
not listed: [5] | [10]
inactive: all other assays above

NCC1CCC(C(=O)Oc2ccc(CCC(=O)O)cc2)CC1 (stereo not given)
not listed: [1] | [7]
inactive: all other assays above

COc1nccnc1NS(=O)(=O)c1ccc(N)cc1
not listed: [3] | [7] | [10]
inactive: all other assays above

O=C(c1ccccc1)C(O)c1ccccc1 (stereo not given)
not listed: [10]
inactive: all other assays above
